NPC1 promoter act: activates the NPC1 promoter. actives 2.4% (n = 320,000). AID 485313. Potency, µM (titrated, usually from 9.22 µM), for the others: at the top dose activation, most hits filed as activators. Huh7 NPC1 promoter luciferase reporter, 24 h; further: % of control where 0% means no effect; nearly all actives have a fitted effect of over 60% in size
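Stable NPC1-promoter luciferase Huh7 line; cpd (DMSO) 24 h, 37 °C, 5% CO2; Amplite luciferase reagent 10 min RT; luminescence readout. qHTS format.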
Rab9 promoter act: activates the Rab9 promoter | Huh7 Rab9 promoter-luciferase reporter, luminescence, 24 h | Potency, µM (top dose mostly 9.22 µM), for the others: top-dose activation, negative = inhibition, hits mostly activators | actives 2.8% (n = 320,000); further: % of control where 0% means no effect; nearly all actives have a fitted effect of over 60% in size
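Huh7 reporter line, Rab9 promoter upstream of luciferase. Compound exposure 24 h at 37 °C in reduced-serum medium with 10% FBS. Read-out: luminescence.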
FLuc counter: inhibits or activates purified firefly luciferase, miR-21 counter-screen. P08659. Potency, µM (doses to about 57.5 µM), for the others: top-dose activity change, negative = inhibition, hits mostly inhibitors. actives 6.9% (n = 360,000). purified FLuc, Km substrates, luminescence inhibition;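 further: plate controls were vehicle for no effect and reference inhibitor for full effect; nearly all actives have a fitted effect of over 55% in size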
Target sequence (P08659 whole entry, looked up): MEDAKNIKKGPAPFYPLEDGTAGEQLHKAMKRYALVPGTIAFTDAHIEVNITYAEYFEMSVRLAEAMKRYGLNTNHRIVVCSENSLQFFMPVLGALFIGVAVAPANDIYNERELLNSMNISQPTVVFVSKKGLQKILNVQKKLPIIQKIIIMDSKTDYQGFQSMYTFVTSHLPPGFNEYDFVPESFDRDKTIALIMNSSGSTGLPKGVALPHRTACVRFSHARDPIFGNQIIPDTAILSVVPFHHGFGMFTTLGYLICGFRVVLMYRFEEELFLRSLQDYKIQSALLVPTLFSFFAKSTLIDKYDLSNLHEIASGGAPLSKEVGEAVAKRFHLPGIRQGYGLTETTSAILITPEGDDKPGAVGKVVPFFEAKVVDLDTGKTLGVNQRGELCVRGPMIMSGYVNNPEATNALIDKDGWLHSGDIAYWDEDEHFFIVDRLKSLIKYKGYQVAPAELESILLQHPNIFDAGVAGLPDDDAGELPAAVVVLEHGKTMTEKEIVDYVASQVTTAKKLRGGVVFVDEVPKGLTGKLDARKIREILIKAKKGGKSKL
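Biochemical qHTS of compounds, final roughly 60 µM downward over six points, against 10 nM purified firefly luciferase using Km concentrations of substrates (10 uM D-luciferin, 10 uM ATP) in Tris acetate pH 7.5 buffer; luminescence output.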
SMN2 splice enh: increases expression of the SMN2 splice variant; HEK293 SMN2-luciferase splicing reporter, luminescence, 30-36 h; Potency, µM (titrated, usually from 46.1 µM), inactives show at the top dose activity change, positive = activation, most hits filed as activators; actives 2.8% (n = 210,000); further: % of control where 0% means no effect; nearly all actives have a fitted effect of over 55% in size
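HEK293 cells carry an SMN2 minigene-luciferase reporter in which exon 7 inclusion puts luciferase in frame. Cells were seeded at 2000 cells/well, attached for 10-12 hours, then exposed to compounds for 30-36 hours at 37C before ONE-Glo luminescence.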
ELG1 genotox: genotoxicity induction in ELG1-luciferase HEK293T cells; HEK293T ELG1-luciferase reporter, luminescence, 16 h; actives 1.3% (n = 330,000); Potency, µM (highest dose often 46 µM), inactives show top-dose activity change, positive = activation, usual class: activators; further: % of control where 0% means no effect; nearly all actives have a fitted effect of over 60% in size
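Genotoxic stress is detected as increased luminescence from luciferase-tagged ELG1 in HEK293T cells, measured with ONE-Glo after a 16 hr treatment at 37 °C.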
Luc counter: counter-screen: inhibitors of Kinase-Glo firefly luciferase; Kinase-Glo luciferase, ATP luminescence, 8 min; actives 0.28% (n = 200,000); Potency, µM (highest dose often 38.3 µM), for the others: at the highest dose activity change, negative = inhibition, hits mostly inhibitors; Q27757; further: on the % scale 0 is the no-effect control and ±100 the full control effect; nearly all actives have a fitted effect of over 60% in size
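Luminescence was the read-out, taken after 8-minute incubation at ambient temperature. Luciferase turned over luciferin with 10 uM ATP in imidazole pH 7.2 buffer containing KCl, MgCl2, Tween 20 and BSA.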
Numbers without * were called inactive; ? = inconclusive; nt = not tested or not shown; [ ] = remark or other dose. In the library only some 7.5% were active in any assay of this set; here they are far more common. The call rests on the fitted dose curve; in most records, active means well fitted curve in the direction sought with a large enough effect; inconclusive means small, poorly fitted or top-dose-only effect, or another doubt; inactive means no such curve, though single readings can be large; an effect the other way counts as inactive or inconclusive. Potency means the concentration at half of the fitted maximal effect.

SMILES | NPC1 promoter act | Rab9 promoter act | FLuc counter | SMN2 splice enh | ELG1 genotox | Luc counter
O=C(NNC(=O)c1cc(-c2ccccc2)nc2ccccc12)Nc1cccc(Cl)c1 | -2% | 0% | ? | -16% | -21% | -4%
Cc1nn(C(C)C(=O)NCc2cccc(F)c2)c(=O)c2c1sc1ccccc12 (centres undefined) | nt | nt | 11µM* | nt | nt | nt
Cc1ccnc(NC(=O)c2cccc(S(=O)(=O)N3CCCC3)c2)c1 | 14% | 24% | -14% | nt | -1% | nt
O=C(Nc1ccc2nc(-c3ccccn3)[nH]c2c1)C1CCCCC1 | ? | ? | 5.4µM* | 11µM* | 21µM* | -4%
CC(=C/c1ccccc1)/C=N/NC(=O)c1cnccn1 | 4µM* | ? | 4.8µM* | ? | 8.9µM* | -23%
O=C(Nc1nc2cc3c(cc2s1)OCO3)c1ccco1 | 0.25µM* | 0.22µM* | 0.24µM* | nt | 4% | nt
O=C(Nc1cc2c(cc1Br)OCCO2)c1cccs1 | 2.8µM* | 2.5µM* | 11µM* | 22µM* | 12µM* | 14%
Cc1ccc(C(=O)COC(=O)c2ccc(Br)o2)cc1C | 2% | 16% | 11µM* | 10% | 4% | 3%
Cc1c(C(=O)Nc2nccs2)oc2ccc(F)cc12 | 3.5µM* | 1.6µM* | ? | nt | 14% | nt
Fc1ccc(C2=CSC3=NCCN23)cc1 | 0% | -2% | -13% | -1% | 1% | 1%
Cc1cc(Cl)ccc1NC(=O)C(=O)NCc1ccco1 | nt | nt | -12% | ? | nt | nt
CCc1ccc(C(=O)COC(=O)C(NC(=O)C2CCC(C)CC2)C(C)C)cc1 (centres undefined) | nt | nt | 1.7µM* | -6% | nt | nt
O=C(O)c1cccc(S(=O)(=O)Nc2cccc3ccccc23)c1 | 17% | 23% | 24µM* | nt | 4% | nt
Nc1nc2ccc(N3CCOCC3)cc2s1 | ? | 2.8µM* | 11µM* | 16µM* | 8.2µM* | -1%
Cn1c(C(=O)NC2CCCCC2)cc2sccc21 | ? | 4µM* | 17µM* | nt | ? | nt
O=C(Nc1ccnn1C1CCN(C2CCC2)CC1)c1ccccc1 | -3% | 0% | 0% | nt | 2% | nt
O=[N+]([O-])c1cc(/C=N/O)ccc1Oc1cccc(Cl)c1 | -8% | -12% | -13% | -6% | 14% | -5%
O=c1cc(-c2ccc([N+](=O)[O-])cc2)nc2cc(-c3ccc(Cl)cc3)[nH]n12 | 0% | -7% | ? | -3% | -1% | 0%
O=C(Nc1ccc2oc(-c3ccccc3)nc2c1)c1ccc2ccccc2c1 | nt | nt | 3% | -9% | nt | nt
COc1ccc(Nc2nc(N)c3cc(OC)c(OC)cc3n2)cc1 | nt | nt | 15µM* | 11% | nt | nt
COc1ccc(C(=O)c2oc3ccc(OC)cc3c2N)cc1 | 2.8µM* | 2.8µM* | 7.6µM* | 14µM* | 13µM* | 1%
NNc1nc(Nc2ccccc2)nc(Nc2ccccc2)n1 | 9% | 0% | ? | -4% | -2% | -2%
COc1ccc(CCNc2nc(-c3ccc(O)cc3)cs2)cc1OC | 2% | 0% | 17µM* | nt | 5% | nt
COc1cccc(-c2cc(=O)c3ccc(OC)cc3o2)c1 | nt | nt | nt | 13µM* | nt | -1%
Cc1ccc(C(=O)/C=C/c2ccccc2[N+](=O)[O-])cc1 | 20% | ? | 8.5µM* | 21% | ? | -4%
SMILES | NPC1 promoter act | Rab9 promoter act | FLuc counter | SMN2 splice enh | ELG1 genotox | Luc counter
COc1cccc(OC(=O)c2cc3ccccc3oc2=O)c1 | 2% | -3% | 13µM* | -3% | 11% | -7%
COc1ccc(/C=N/N=C(\N)c2nonc2N)cc1OC | ? | ? | ? | 109% | 0% | -8%
Cc1ccc(Cl)cc1Nc1nc2ccccc2c2nncn12 | nt | nt | -2% | 6% | nt | nt
O=[N+]([O-])c1ccccc1S(=O)(=O)Nc1cccc(-c2ccc(N3CCOCC3)nn2)c1 | 25% | ? | 2.7µM* | nt | ? | nt
CC1CCc2sc(C(=O)OCC(=O)NCc3ccccc3)cc2C1 (centres undefined) | -1% | -1% | 7% | nt | 10% | nt
O=C1NN(c2cccc(Br)c2)C(=O)/C1=C\c1ccc(O)cc1 | 1% | -2%[1.84 µM] | 15µM* | nt | 0% | nt
COc1ccc(/C=N/Nc2nncc3ccccc23)cc1 | 0.28µM* | 0.2µM* | 0.17µM* | 0.71µM* | 0.26µM* | 11µM*
CC(C)NC(=O)C(c1ccc(F)cc1)N(C(=O)CCC(=O)Nc1ccccn1)C1CCCC1 (centres undefined) | 2% | 4% | 0% | nt | 0% | nt
O=C(NCc1cc([N+](=O)[O-])ccc1O)c1cccnc1Sc1ccc(Cl)cc1 | ? | 16% | ? | nt | 6.5µM* | nt
CCC1CCCCN1C(=O)CCS(=O)(=O)c1cc2c(cc1C)NC(=O)CO2 (centres undefined) | nt | nt | -3% | nt | nt | nt
CCOC(=O)c1c(/N=C/N(C)C)sc(/C=N/Nc2ccccc2)c1-c1ccccc1 | 5% | 0% | -4% | 3% | 2% | -4%
Cc1ccc(N(C)S(=O)(=O)c2cccc(C(=O)NCC(c3cccs3)N3CCOCC3)c2)cc1 (centres undefined) | 0% | -3% | 0% | nt | -10% | nt
CC1(C)C(OC(=O)CCC(=O)O)CC[C@]2(C)C1CC[C@@]1(C)C2C(=O)C=C2[C@@H]3C[C@@](C)(C(=O)O)CC[C@]3(C)CCC21C (some centres undefined) | nt | nt | nt | 8% | nt | -1%
Cc1cccc(/N=C/c2sc3ccccc3c2O)n1 | 21% | ? | 0.48µM* | nt | 4.6µM* | nt
CC(C)(C)c1ccc(S(=O)(=O)N2CCC(Oc3ccc(-n4cnnn4)cc3)CC2)cc1 | nt | nt | 2% | 4% | nt | nt
CCNc1ccc(-c2nc(-c3ccncc3)no2)cc1[N+](=O)[O-] | nt | nt | -12% | nt | nt | nt
O=C(Nc1ccccc1C(=O)Nc1ccc(Br)cn1)c1ccccc1Cl | -4% | -8% | ? | nt | -3% | nt
Cc1ccc(NC2c3ncccc3C(=O)N2c2ccccc2C)cc1C (centres undefined) | 5% | -4% | 24µM* | -3% | 1% | -1%
Cc1nc(NC(=O)c2ccccc2)sc1C | 1.8µM* | 1.8µM* | ? | nt | ? | nt
COc1cc(/C=N/NC(=O)c2ccccn2)cc2c1OCO2 | ? | ? | 24µM* | 11µM* | ? | -8%
O=C(Nc1ccccc1C(=O)O)c1cncc(Br)c1 | 12% | 12% | ? | 6% | 0% | -3%
Cc1ccc(NC(=O)CCNS(=O)(=O)c2ccccc2F)cc1S(=O)(=O)N1CCOCC1 | -4% | -2% | 1% | nt | -1% | nt
Cc1ccc(NC(=O)c2cncc(Br)c2)c(O)c1 | ? | ? | 17µM* | ? | -1% | -1%
Cc1ccc(C(=O)NNC(=O)c2nn(-c3ccc(F)cc3)ccc2=O)cc1 | -1% | -6% | 15µM* | nt | 1% | nt
CCCN(C(=O)c1cnccn1)c1c(N)n(Cc2ccccc2)c(=O)[nH]c1=O | 0% | 2% | nt | nt | 4% | nt
CSc1nnc(-c2ccccc2SC)o1 | 1% | 1% | -7% | 0% | 3% | -1%
Cc1c(C(=O)Nc2ccc3c(c2)OCCO3)sc2ncnc(N3CCCCC3C)c12 (centres undefined) | -2% | -1% | 11µM* | nt | -11% | nt

Screens: PubChem BioAssay, National Center for Advancing Translational Sciences (NCATS)
